{"source": "PubChem BioAssay AID1850", "about": "(Southern Research Specialized Biocontainment Screening …, 2009)", "note": "The whole screen tested about 310,000 compounds, of which about 1,000 (0.32%) were called active. These entries were drawn from the full list. Results with a measured potency or affinity are listed apart. Values without a mark were called inactive. No rule for the calls is given here. Where a SMILES comes first, the peptide text is derived from it. The star is where a group is joined. Boc = CC(C)(C)OC(=O)*", "data": [{"assay": "PhoP regulon inhibitors, Salmonella typhi PhoP promoter GFP reporter, confirmatory (AID 1850);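 also: 0% = induced wells with vehicle and 100% = uninduced wells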", "settings": "fluorescence, 4 h, at 50 µM, hits give high values", "units": {"inhibition": "%"}, "values": [{"smiles": "CN(C)Cc1cnc2ccc(Cl)cn12", "inhibition": 2.3}, {"smiles": "COc1ccc(/C=N\\NS(=O)(=O)c2ccc(C)cc2)cc1COc1ccccc1[N+](=O)[O-]", "inhibition": 2.43}, {"smiles": "Cc1ccc(CNC(=O)CSc2ncc(C(=O)Nc3ccccc3)c(=O)n2C)cc1", "inhibition": 6.4}, {"smiles": "CC(C)CC(NC(=O)OC(C)(C)C)C(=O)NC(C(=O)N1CCCC1C(N)=O)C(C)C", "note": "(stereo not drawn) (Boc-Leu-Val-Pro-NH2; configuration not given here)", "inhibition": -15.4}, {"smiles": "CC(C)(C)OC(=O)N1CCC[C@@H]1CO", "inhibition": -5.17}, {"smiles": "O=c1[nH]c(=O)n(CCC2=CCCCC2)c(O)c1C=NC1CCN(Cc2ccccc2)CC1", "inhibition": 5.62}, {"smiles": "CC1CCCCN1CC(=O)c1ccc2cc[nH]c2c1", "note": "(configuration not stated)", "inhibition": -0.31}, {"smiles": "Cc1ccc(CC2S/C(=C(/C#N)C(=O)NCc3ccco3)N(c3ccccc3)C2=O)cc1", "note": "(configuration not stated)", "inhibition": -3.66}, {"smiles": "Cc1ccc(S(=O)(=O)NC(=NC2CCCCC2)c2ccccc2)cc1", "inhibition": 5.09}, {"smiles": "O=[N+]([O-])c1ccc(/C=N/Nc2ccccn2)cc1", "inhibition": -0.36}, {"smiles": "COc1ccc(O)c(/C=N/Nc2nc3ccccc3[nH]2)c1", "inhibition": 7.61}, {"smiles": "COc1cc([N+](=O)[O-])cc(/C=N/NC(=O)CSc2nnc(-c3ccccc3)n2C)c1O", "inhibition": -13.2}, {"smiles": "Cc1nonc1NC(=O)CSc1ccccn1", "inhibition": 6.57}, {"smiles": "CCN(CC)c1ccc(/C=N/Nc2nc3ccccc3[nH]2)c(O)c1", "inhibition": 13.9}, {"smiles": "COc1cc([N+](=O)[O-])cc(/C=N/NC(=O)Cn2nccc2C)c1O", "inhibition": 14.4}, {"smiles": "CC(=O)Nc1nonc1NC(=O)CSc1ccccn1", "inhibition": 2.24}, {"smiles": "O=[N+]([O-])c1cccc(/C=N/Nc2ccccn2)c1", "inhibition": 8.41}, {"smiles": "COc1cccc(N2CCN(C(=O)C3CCN(S(=O)(=O)c4ccc5c(c4)oc(=O)n5C)CC3)CC2)c1", "inhibition": 8.62}, {"smiles": "Cc1ccc(C)c(-c2csc(-c3cccnc3)n2)c1", "inhibition": 1.2}, {"smiles": "COc1ccc(-c2cc(-c3ccc(O)cc3)nc(N)c2C#N)cc1", "inhibition": -1.2}, {"smiles": "N#C/C(=C\\c1ccccc1Cl)C(=O)Nc1ccccn1", "inhibition": 2.25}, {"smiles": "COC(=O)COc1ccc(C(C2C(=O)CC(C)(C)CC2=O)C2C(=O)CC(C)(C)CC2=O)cc1", "inhibition": -2.61}, {"smiles": "NC(=S)NNC(=O)c1cccc(Br)c1", "inhibition": -6.69}, {"smiles": "Cc1ccc(-n2nc(C)c(C(C)(O)C(F)(F)F)c2N)cc1", "note": "(configuration not stated)", "inhibition": 9.79}, {"smiles": "O=C(NC(Cc1ccccc1)C(=O)O)/C(=C\\c1ccccc1)NC(=O)c1ccc(Br)o1", "note": "(configuration not stated)", "inhibition": -5.27}, {"smiles": "COc1cccc(NC(=O)c2ccc(NC(=O)C(C)C)cc2)c1", "inhibition": -3.48}, {"smiles": "Cc1ccc(N2N=C(c3ccc(F)cc3)CC2c2ccco2)cc1", "note": "(configuration not stated)", "inhibition": -33.1}, {"smiles": "CC1CN(C(=O)COC(=O)c2ccc(N(C)C)cc2)CC(C)O1", "note": "(configuration not stated)", "inhibition": 1.66}, {"smiles": "COc1ccc(CC(=O)OCC(=O)N(C)C2CCS(=O)(=O)C2)cc1OC", "note": "(configuration not stated)", "inhibition": -0.6}, {"smiles": "O=C(CSc1nc2ccccc2s1)N/N=C/c1ccccc1C(=O)O", "inhibition": 10.8}, {"smiles": "Cc1nn(C)cc1/C=N/NC(=O)CSc1ccccn1", "inhibition": 3.55}, {"smiles": "O=C(CSc1nc2ccccc2s1)NCc1cc([N+](=O)[O-])ccc1O", "inhibition": -40.6}, {"smiles": "Cc1ccnn1CC(=O)N/N=C/c1c[nH]c2ccccc12", "inhibition": 2.22}, {"smiles": "O=C(CSc1ccccn1)N/N=C/c1ccccc1[N+](=O)[O-]", "inhibition": -6.71}, {"smiles": "O=C(CSc1ccccn1)N/N=C/c1cccc([N+](=O)[O-])c1", "inhibition": 1.33}, {"smiles": "COc1ccc(NC(=O)CN2C(=O)c3cccc4cccc2c34)cc1OC", "inhibition": -7.56}, {"smiles": "O=C(Cn1cc(C(F)(F)F)cc(Cl)c1=O)NCc1ccc(Cl)cc1", "inhibition": -1.19}, {"smiles": "CCCCOC(=O)c1ccc(-c2ccc(/C=N/NC(=S)NCC)o2)cc1", "inhibition": -7.32}, {"smiles": "O=[N+]([O-])c1ccc(/C([O-])=C(/C(=S)NCc2ccco2)[n+]2ccccc2)cc1", "inhibition": 13.8}, {"smiles": "O=C(NC1CCN(Cc2ccccc2)CC1)C1CCN(S(=O)(=O)c2ccccc2)CC1", "inhibition": 5.66}, {"smiles": "Clc1ccc(-c2csc(N3CCc4ccccc4C3)n2)cc1", "inhibition": 5.55}, {"smiles": "CC(C)CN=CC1=C(O)c2ccccc2C1=O", "inhibition": 5.42}, {"smiles": "CC(C)(C)CN1CCN(Cc2cc3ccccc3[nH]2)CC1CCO", "note": "(configuration not stated)", "inhibition": 2.46}, {"smiles": "Cc1cc(C)n(C(=O)Cn2nc([N+](=O)[O-])cc2C)n1", "inhibition": -5.88}, {"smiles": "O=C1CSC(c2cccc([N+](=O)[O-])c2)N1c1ccccc1", "note": "(configuration not stated)", "inhibition": 0.65}, {"smiles": "CN1CCCC(CC2Oc3ccccc3Sc3ccccc32)C1", "note": "(configuration not stated)", "inhibition": 11.3}, {"smiles": "Clc1ccccc1OCCCCN1CCCCC1", "inhibition": -2.94}, {"smiles": "OCCC1CN(Cc2cccc3c2OCO3)CCN1C1CCCCC1", "note": "(configuration not stated)", "inhibition": -4.26}, {"smiles": "Cc1ccc(S(=O)(=O)N(C)C(=O)NC(=O)NS(=O)(=O)c2ccccc2)cc1", "inhibition": -5.97}, {"smiles": "CCC(=O)/C=C1\\Sc2ccc(OC)cc2N1CCO", "inhibition": -12.9}, {"smiles": "CCC(/C=C1\\Sc2ccc(OC)cc2N1CC)=C\\c1sc2ccc(OC)cc2[n+]1CCCS(=O)(=O)[O-]", "inhibition": -7.82}, {"smiles": "COc1ccc(/C=N/Nc2nc(C)cc(-c3ccccc3)n2)cc1OC", "inhibition": -1.16}, {"smiles": "COc1ccc(-c2ccc(=O)n(Cc3cccc(Cl)c3)n2)cc1", "inhibition": -10.8}, {"smiles": "CCC(=O)Nc1ccc(N/C(N)=N/c2nc(C)cc(C)n2)cc1", "inhibition": -8.68}, {"smiles": "Cc1ccc(N/C(N)=N/c2nc(C)cc(C)n2)cc1", "inhibition": -9.13}, {"smiles": "COc1ccc(C)cc1N/C(N)=N/c1nc(C)cc(C)n1", "inhibition": -5.2}, {"smiles": "Cc1cc(C)nc(/N=C(\\N)Nc2cc([N+](=O)[O-])ccc2C)n1", "inhibition": -1.74}, {"smiles": "O=C(NCCF)C1Nc2ccc(OC(F)(F)F)cc2C2C=CCC12", "note": "(configuration not stated)", "inhibition": 9.88}, {"smiles": "C=CCN(C(=O)c1csnn1)C(C(=O)NCc1ccccc1)c1c(F)cccc1Cl", "note": "(configuration not stated)", "inhibition": -1.14}, {"smiles": "CN(CC(=O)N1CCN(c2cccc(Cl)c2)CC1)S(=O)(=O)c1cccs1", "inhibition": 2.82}, {"smiles": "CCOC(=O)C(C)NC(=O)CCc1nnc2ccc(N3CCCCC3)nn12", "note": "(configuration not stated)", "inhibition": 1.43}, {"smiles": "CC(=O)c1c(C)[nH]c(C(=O)N2CCN(c3ccccn3)CC2)c1C", "inhibition": 2.98}, {"smiles": "Nc1nnc(SCC(=O)OCC(=O)c2ccccc2Br)s1", "inhibition": 1.19}, {"smiles": "C#CCOCCOCCOCCNc1nc(N2CCN(C(=O)CCCCCCCCCCNC(=O)Cn3cc(C[C@@H](C)O)nn3)CC2)nc(N2CCN(C(=O)CCCCCCCCCCNC(=O)[C@@H]([C@H](C)O)n3cc(C)nn3)CC2)n1", "inhibition": -25.3}, {"smiles": "C#CCOCCOCCOCCNc1nc(N2CCN(C(=O)Cn3cc(CCCN=C(N)N)nn3)CC2)nc(N2CCN(C(=O)[C@H]([C@@H](C)CC)n3cc(CCCCN)nn3)CC2)n1", "inhibition": -18}, {"smiles": "C#CCOCCOCCOCCNc1nc(N2CCOCC2)nc(N2CCN(C(=O)CCCCCCCCCCNC(=O)[C@@H]([C@H](C)CC)n3cc(CCCCCN)nn3)CC2)n1", "inhibition": 2.64}, {"smiles": "C#CCOCCOCCOCCNc1nc(N2CCN(C(=O)CCCCCCCCCCNC(=O)Cn3cc(CCCCCN)nn3)CC2)nc(N2CCN(C(=O)CCCCCCCCCCNC(=O)Cn3cc(C[C@@H](C)O)nn3)CC2)n1", "inhibition": -2.3}, {"smiles": "C#CCOCCOCCOCCNc1nc(N2CCN(C(=O)CCCCCCCCCCNC(=O)[C@H](CCC(=O)O)n3cc(CCCCCN)nn3)CC2)nc(N2CCN(C(=O)CCCCCCCCCCNC(=O)[C@@H]([C@H](C)O)n3cc(C)nn3)CC2)n1", "inhibition": -1.84}, {"smiles": "C#CCOCCOCCOCCNc1nc(N2CCN(C(=O)CCCCCCCCCCNC(=O)Cn3cc(C[C@@H](C)O)nn3)CC2)nc(N2CCN(C(=O)CCCCCCCCCCNC(=O)[C@@H](CCC(=O)O)n3cc(CCCCCN)nn3)CC2)n1", "inhibition": -25.1}, {"smiles": "C#CCOCCOCCOCCNc1nc(N2CCN(C(=O)CCCCCCCCCCNC(=O)Cn3cc(CCCCCN)nn3)CC2)nc(N2CCN(C(=O)CCCCCCCCCCNC(=O)[C@H](CO)n3cc(CCCCCN)nn3)CC2)n1", "inhibition": 16.5}, {"smiles": "C#CCOCCOCCOCCNc1nc(N2CCN(C(=O)Cn3cc(CCCCN)nn3)CC2)nc(N2CCN(C(=O)[C@H]([C@@H](C)CC)n3cc(CCCN=C(N)N)nn3)CC2)n1", "inhibition": 5.45}, {"smiles": "CN(CC(=O)NCc1ccncc1)S(=O)(=O)c1ccc(F)cc1", "inhibition": 9.34}, {"smiles": "COc1cc(C(=O)NCC(=O)N/N=C(\\C)Cc2ccccc2)cc(OC)c1OC", "inhibition": 8.05}, {"smiles": "Cc1cccc(CC(C)NC(=O)c2cc(COc3ccc(C)c(C)c3)on2)n1", "note": "(configuration not stated)", "inhibition": -0.63}, {"smiles": "CCN(CC(=O)N1CCC(C(N)=O)CC1)S(=O)(=O)c1ccc(Cl)cc1", "inhibition": -8.55}, {"smiles": "Cc1ccc(-c2noc(CSc3nnc(CCc4ccccc4)n3-c3ccccc3)n2)cc1", "inhibition": -7.22}, {"smiles": "CCCCc1ccc(NC(=O)Nc2c(C)n(C)n(-c3ccccc3)c2=O)cc1", "inhibition": -5.72}, {"smiles": "O=C(NNC(=O)C1C2C=CC(C2)C1C(=O)O)c1cc(Cl)ccc1O", "note": "(configuration not stated)", "inhibition": -4.67}, {"smiles": "COc1cc(C2NCCc3c2[nH]c2ccccc32)ccc1OC(C)C", "note": "(configuration not stated)", "inhibition": -4.21}, {"smiles": "COc1ccc(C2NCCc3c2[nH]c2ccccc32)cc1CSc1nc2ccccc2s1", "note": "(configuration not stated)", "inhibition": -3.05}, {"smiles": "CC(=O)N1CCN(S(=O)(=O)c2cccc(C(=O)NNC(=O)COc3ccc(Cl)cc3C)c2)CC1", "inhibition": 3.91}, {"smiles": "COc1ccc(Cn2c(O)c(/C=N/NC(=O)c3ccccc3O)c(=O)[nH]c2=O)cc1", "inhibition": -3.02}]}]}
